Screening results: PubChem BioAssay, NMMLSC
This is a sample that favours compounds with a hit; in the whole collection about 1.2% have one here.
CIT2-GFP yeast: modulators of CIT2-GFP expression in yeast, primary screen, S. cerevisiae, GFP fusion, multiplex flow cytometry, MLPCN library; S. cerevisiae CIT2-GFP strain, 3 h; 100 means same as DMSO wells; GFP response vs DMSO, % at 10 µM; 320,000 compounds, 0.065% hits; AID 2029, 2009;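 active means GFP response relative to DMSO above a set limit, near the screen mean plus 3 SD, cut at about 150% in these data; inconclusive means Fewer than 70 cells measured for a yeast strain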;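 further: ratio of well median GFP fluorescence to mean of DMSO wells on the plate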
MEP2 TOR yeast: modulators of MEP2-GFP levels in yeast, primary screen, S. cerevisiae, multiplex flow cytometry, MLPCN library | S. cerevisiae MEP2-GFP strain, 3 h; 100% = DMSO control level | GFP response vs DMSO, % at 10 µM | 330,000 compounds, 0.51% hits | AID 2016, 2009;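 active means GFP response versus DMSO above a set limit, roughly screen mean plus 3 SD, cut at about 180% in these data; inconclusive means fewer than 70 cells counted for a yeast strain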;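 further: median GFP fluorescence of the barcode-gated MEP2-GFP cells per well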
LAP4 TOR yeast: modulators of LAP4-GFP expression in yeast, primary screen, S. cerevisiae, multiplex flow cytometry, MLPCN library; 320,000 compounds, 0.34% hits; GFP response vs DMSO, % at 10 µM; 3 h; median GFP as percent of DMSO wells;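 active means GFP response vs DMSO above a set limit, about the screen mean plus 3 SD, cut at about 150% in these data; inconclusive means under 70 cell events counted for the yeast strain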
DSG3 Ab inh: inhibitors of pemphigus antibody binding to DSG3, primary screen, biochemical, bead-based, flow cytometry, scFv-GFP; Desmoglein-3 (Homo sapiens), P32926; AID 588358, 2011; binding (percent of control), % at 10 µM; 310,000 compounds, 0.48% hits; DSG3-coupled beads, scFv-anti-DSG3-GFP binding; hits give low values;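 active means binding more than 3 SD below its plate's average and above zero; inconclusive means below that plate limit but binding exactly zero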;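 further: hits lower antibody fragment binding to DSG3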
Target sequence (P32926 whole entry, looked up, the tested form may be a part): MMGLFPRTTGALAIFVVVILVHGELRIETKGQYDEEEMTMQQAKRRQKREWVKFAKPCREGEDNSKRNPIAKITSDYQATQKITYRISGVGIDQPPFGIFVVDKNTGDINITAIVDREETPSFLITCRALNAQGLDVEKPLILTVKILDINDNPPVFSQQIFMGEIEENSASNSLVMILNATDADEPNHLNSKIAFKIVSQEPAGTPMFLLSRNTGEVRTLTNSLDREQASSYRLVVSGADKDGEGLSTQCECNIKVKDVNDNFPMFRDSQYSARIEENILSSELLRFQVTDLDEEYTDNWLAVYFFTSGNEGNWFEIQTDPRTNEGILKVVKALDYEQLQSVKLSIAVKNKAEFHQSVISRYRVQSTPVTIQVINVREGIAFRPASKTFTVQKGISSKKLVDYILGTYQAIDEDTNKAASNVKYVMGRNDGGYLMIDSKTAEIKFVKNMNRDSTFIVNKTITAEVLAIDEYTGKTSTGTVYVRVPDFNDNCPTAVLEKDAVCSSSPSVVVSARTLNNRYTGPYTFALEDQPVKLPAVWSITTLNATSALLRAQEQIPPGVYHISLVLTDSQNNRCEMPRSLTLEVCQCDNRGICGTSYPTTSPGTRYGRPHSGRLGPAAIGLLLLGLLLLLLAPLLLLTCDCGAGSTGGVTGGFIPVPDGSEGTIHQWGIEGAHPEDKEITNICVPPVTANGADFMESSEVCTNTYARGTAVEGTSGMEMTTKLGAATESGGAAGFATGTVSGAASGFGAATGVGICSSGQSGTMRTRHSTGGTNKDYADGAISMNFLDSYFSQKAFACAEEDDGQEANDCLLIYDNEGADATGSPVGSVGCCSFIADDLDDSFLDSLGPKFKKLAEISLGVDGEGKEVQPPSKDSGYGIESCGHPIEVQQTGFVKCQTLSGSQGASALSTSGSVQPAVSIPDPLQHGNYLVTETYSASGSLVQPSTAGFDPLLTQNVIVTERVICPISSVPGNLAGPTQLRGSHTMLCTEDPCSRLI
RPL19A-GFP yeast: RPL19A-GFP expression modulators in yeast, primary screen, cell-based, S. cerevisiae, multiplex flow cytometry, MLPCN | S. cerevisiae RPL19A-GFP strain, 3 h; hits give low values | percent response vs DMSO, % at 10 µM | 330,000 compounds, 0.3% hits;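 active means percent response vs DMSO below 50%; inconclusive means fewer than 70 events counted for the yeast strain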;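 further: median channel GFP fluorescence of the barcoded RPL19A-GFP strain; ratio of sample median GFP to plate DMSO average so 100% = DMSO; lower means less RPL19A-GFP as with rapamycin TOR inhibition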
AGP1-GFP MLPCN: modulators of AGP1-GFP expression in yeast TOR pathway, primary screen, cell-based, multiplex flow cytometry, S. cerevisiae, MLPCN library; 3 h; GFP as percent of DMSO wells; GFP response vs DMSO, % at 10 µM; 320,000 compounds, 0.02% hits; AID 2066, 2009;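 active means GFP response relative to DMSO above a set limit, near screen average plus 3 SD, cut at about 150% in these data; inconclusive means fewer than 70 cells counted for the yeast strain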;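 further: median GFP channel fluorescence of the gated AGP1 strain per well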
An asterisk follows results filed as active; ? = inconclusive; / = not tested or not shown; [ ] = dose if it differs, or a comment.

SMILES	CIT2-GFP yeast	MEP2 TOR yeast	LAP4 TOR yeast	DSG3 Ab inh	RPL19A-GFP yeast	AGP1-GFP MLPCN
O=C(CSc1ccc2nnc(-c3cccnc3)n2n1)Nc1ccccc1F	/	/	/	99	/	/
CN(C)S(=O)(=O)N1CCN(S(=O)(=O)c2ccc3ccccc3c2)CC1	98	103	108	73*	100	104
COCC(=O)N1CCC(Oc2ccc(C(=O)N3CCN(C)C[C@@H]3C(C)C)cc2)CC1	/	/	/	106	/	/
COc1ccccc1C(=O)Nc1nsc(-c2ccccc2)n1	79	87	151*	80	93	83
Cc1cc(C(=O)C(=O)O)c(C)n1-c1ccc(Cl)c(Cl)c1	94	87	91	109	86	82
N=c1oc2cc(O)ccc2cc1C(=O)Nc1ccc(F)cc1	?	836*[may fluoresce violet]	72	113	41*[may fluoresce violet]	19
CCOC(=O)Cc1c(C)c2c(C)[nH]nc2oc1=O	?	328*[may fluoresce violet]	90	101	23*[may fluoresce violet]	?
Cc1ccccc1C(=O)NNC(=S)NC(=O)COc1ccccc1	90	102	146	121	106	92
CC1CCN(c2ccc(-c3cccc(NC(=O)C(F)(F)F)c3)nn2)CC1	?	522*[may fluoresce violet]	116	128	48*[may fluoresce violet]	?
Cc1ccc(C)c(-n2sc3ccc(F)cc3c2=O)c1	114	88	109	55*	99	98
CC1=CC(C)[C@H](/C=N/n2c(=O)[nH]c3c([nH]c4ccc(C)cc43)c2=O)C(C)C1 (some centres not stated)	?	266*[may fluoresce violet]	73	114	44*[may fluoresce violet]	?
O=C(COn1nnc2ccc(Cl)cc21)Nc1ccc(F)cc1	101	91	87	106	96	94
O=C(O)c1ccc(-c2ccc(/C=C3\NC(=O)N(Cc4ccc(Cl)cc4)C3=O)o2)cc1Cl	/	/	/	80*	/	/
O=C(Nc1cccc(Cl)c1N1CCCC1)c1ccc([N+](=O)[O-])o1	67	82	211*	98	82	81
O=C(CN1CCCC1)Nc1cc(C(F)(F)F)cc(C(F)(F)F)c1	98	125	151*	104	90	131
Cc1csc2c(=O)sc(NC(=O)c3cccs3)nc12	?	596*[may fluoresce violet]	88	100	48*[may fluoresce violet]	22
O=C(Cn1ncc2c3ccccc3n(Cc3ccccc3)c2c1=O)NCCN1CCOCC1	?	130	83	104	29*[may fluoresce violet]	?
FC(F)(F)c1ccc(-n2cnc3ccccc32)nc1	97	103	106	103	100	93
O=C(Nc1nnc(SCC(=O)N2CCOCC2)s1)C1CC(=O)N(c2ccccc2)C1 (configuration not stated)	92	104	97	117	98	101
CCn1c2ccccc2c2cc(/C=N/n3cn[nH]c3=S)ccc21	83	87	160*	107	90	91
Cc1ccc(C(C)C)c(OCC(=O)Nc2cccc(S(=O)(=O)NC3=NCCCCC3)c2)c1	91	93	90	39	94	94
COc1ccc(CCNC(=S)NNC(=O)c2c(Br)c(C)nn2C)cc1OC	93	100	84	/	106	87
Cc1ccc2c(c1)/C(=C/c1ccc(F)cc1)C(=O)N2	52	133	153*	105	77	85
COc1ccc(CNC(=O)O[C@]23C[C@H]4C(=O)N(c5ccccc5)C(=O)[C@H]4C[C@@]2(O)CN(S(=O)(=O)c2ccc(C)cc2)C3)cc1OC	/	/	/	113	/	/
COc1cccc(/C=C2\CCCCC2=O)c1	?	426*[may fluoresce violet]	75	111	43*[may fluoresce violet]	?
SMILES	CIT2-GFP yeast	MEP2 TOR yeast	LAP4 TOR yeast	DSG3 Ab inh	RPL19A-GFP yeast	AGP1-GFP MLPCN
Cc1ccccc1N1CCN(C2CCCN(C(=O)c3cnsn3)C2)CC1 (configuration not stated)	97	93	96	98	101	102
CCOc1ccc(CCNC(=O)Cc2ccc(NC(=O)C3=C(C)OCCS3)cc2)cc1	107	105	103	104	101	103
CCN(CC)c1ccc(NC(=O)CCCCCN2C(=O)c3ccccc3C2=O)cc1	105	98	101	/	99	106
COc1ccc(S(=O)(=O)N2CCN(C(=O)c3c(C)nn(-c4ccccc4)c3Cl)CC2)cc1	?	521*[may fluoresce violet]	97	108	19*[may fluoresce violet]	?
CCc1nc(SCC(=O)Nc2ccc(Br)cn2)n[nH]1	99	95	97	/	96	96
C=CCOc1ccc(C=Nc2ccc(C)c(Cl)c2)c(O)c1	97	105	87	101	102	94
Cc1ccc(-c2ccc(/C=N/NC(N)=S)o2)cc1	85	93	158*	105	82	82
O=C(CCc1ccccc1)Nc1cccc(S(=O)(=O)N2CCOCC2)c1	96	103	95	/	96	99
CCc1c(C)c2cc(Cl)c(O)c(CN3CCCCC3)c2oc1=O	112	111	124	101	114	114
COc1ccc(/C=N/n2c(=O)[nH]c3c([nH]c4ccc(C)cc43)c2=O)cc1CN1CCOCC1	/	/	/	100	/	/
Cc1c(Br)c(O)c(Br)c2sc(=O)oc12	76	100	177*	102	48*	57
CCN(C(=O)COC(=O)/C=C/c1ccc(C)o1)c1c(N)n(Cc2ccccc2)c(=O)[nH]c1=O	/	/	/	92	/	/
O=c1ccc2c(ccc3ncccc32)o1	/	/	/	107	/	/
CC1=CN2C(=NC(=O)CC2(C)C(=O)N(CC(=O)NC2CCCC2)c2ccccc2C)C=C1 (configuration not stated)	/	285*[may fluoresce violet]	91	/	36*[may fluoresce violet]	?
CN(C(=O)C1CC1)C1CCS(=O)(=O)C1 (configuration not stated)	97	102	97	84*	100	102
N#Cc1c(N)nc2c(c1-c1ccncc1)CCCCC2	?	817*[may fluoresce violet]	80	101	54	?
N#Cc1c(NC2CCCCC2)nc(-c2ccco2)c2c1CCCC2	64	96	105	109	94	18
O=C1Cc2cc(S(=O)(=O)Nc3ccc(N4CCOCC4)cc3)ccc2N1	94	88	94	99	92	98
Cc1ccnn1CCC(=O)N1CCCC(Nc2ccc(F)c(F)c2)C1 (configuration not stated)	106	96	99	0.9*	97	105
Cc1ccc(CCNC(=O)CCS(=O)(=O)c2ccc3nc(C)sc3c2)cc1	94	106	105	-11*	100	102
CC(NC(=O)c1ccccc1)c1nc2ccccc2n1Cc1ccccc1F (configuration not stated)	?	293*[may fluoresce violet]	71	/	16*[may fluoresce violet]	?
